High-throughput results: PubChem, Broad Institute
The full list was thinned out, with hits kept by preference.
miR122 inh: miR-122 suppressors via Renilla sensor increase, primary screen, cell-based, Huh7 psiCHECK-miR122, Renilla luciferase, single point; AID 623901, 2012; activation, % at 12.5 µM; 340,000 compounds, 0.14% hits; 48 h;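 active = mean activation of 30% or more, with every replicate also reaching 30%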;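 also: 0% = median of neutral control wells and 100% = median of positive control wells; higher luciferase signal means stronger suppression of miR-122 activity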
* marks the source's active call; other numbers are inactive results.

SMILES	miR122 inh
S=C(NCCc1ccccc1)Nc1ccc(Cl)cc1Cl	-94.9
C[C@H](CO)N1C[C@H](C)[C@@H](CN(C)C(=O)C2CCOCC2)Oc2cc(C#Cc3ccncc3)ccc2S1(=O)=O	33.6*
COc1ccc(C(=O)Nc2ccc3c(c2)OC[C@@H](C)N(C)C[C@H](C)[C@H](OC)CN(C)C3=O)cc1	-5.4
COc1ccc(S(=O)(=O)Nc2ccc3c(c2)CC(=O)N([C@H](C)CO)C[C@H](C)[C@H](CN(C)Cc2ccc(C(=O)Nc4ccccc4N)cc2)O3)cc1	-211.9
C[C@@H]1CN([C@@H](C)CO)S(=O)(=O)c2ccc(C#C[C@@H](C)O)cc2O[C@H]1CN(C)Cc1ccc(-c2ccccc2)cc1	41.2*
C[C@H]1CN([C@@H](C)CO)S(=O)(=O)c2ccc(C#Cc3ccncc3)cc2O[C@@H]1CN(C)C(=O)c1ccncc1	-17.8
C[C@@H]1CN([C@H](C)CO)C(=O)c2cc(-c3ccc(F)cc3)cnc2O[C@H]1CN(C)C(=O)c1ccccn1	5.9
COc1cccc(-n2nnnc2S(C)(=O)=O)c1	48.4*
CCCNC(=O)N(C)C[C@@H]1Oc2ncc(C#CCC3CCCC3)cc2C(=O)N([C@H](C)CO)C[C@H]1C	0.6
C[C@H]1CN([C@@H](C)CO)S(=O)(=O)c2ccc(Br)cc2O[C@H]1CN(C)C(=O)CC1CC1	3.5
Cc1cc(C(=O)Nc2cccc3c2O[C@H](CN(C)Cc2ccc(C(=O)Nc4ccccc4N)cc2)[C@H](C)CN([C@@H](C)CO)C3=O)n(C)n1	-90.5
C[C@H](CO)N1C[C@H](C)[C@@H](CN(C)CC2CCCCC2)OCCCC[C@H](C)Oc2ccc(NC(=O)Nc3cccc4ccccc34)cc2C1=O	34.0*
c1ccc(CCNc2nnnn2-c2ccccc2)cc1	45.5*
C[C@@H]1CN([C@H](C)CO)C(=O)c2cc(-c3cccc(F)c3)cnc2O[C@H]1CN(C)S(C)(=O)=O	1.8
C[C@@H]1CN([C@@H](C)CO)C(=O)c2cc(-c3cccc(F)c3)cnc2O[C@H]1CN(C)CC1CCCC1	9.6
C[C@H](CO)N1C[C@H](C)[C@H](CN(C)C(=O)c2ccccn2)Oc2ncc(C#Cc3ccccc3)cc2C1=O	3.0
C[C@@H]1CN([C@H](C)CO)C(=O)c2cc(C#CCc3ccccc3)cnc2O[C@H]1CN(C)Cc1cccc(C(=O)O)c1	2.4
COc1cccc(-c2ccc3c(c2)O[C@@H](CN(C)C(C)=O)[C@@H](C)CN([C@H](C)CO)S3(=O)=O)c1	-3.1
C[C@H](CO)N1C[C@H](C)[C@@H](CN(C)Cc2cncnc2)Oc2cc(-c3cncnc3)ccc2S1(=O)=O	5.3
CN1C(=O)c2cc(NC(=O)c3cccc(F)c3)ccc2OC[C@H]2O[C@H](CC(=O)NC3CCC3)CC[C@H]21	70.0*
C[C@H]1CN([C@@H](C)CO)C(=O)c2cc(-c3cccc(F)c3)cnc2O[C@@H]1CN(C)C(=O)c1cccc(F)c1	2.6
Cc1ccc(-c2ccc3c(c2)O[C@@H](CN(C)Cc2cccc(C(=O)O)c2)[C@H](C)CN([C@H](C)CO)S3(=O)=O)cc1	-7.1
Cc1cccc(C)c1NC(=O)CSCC(=O)c1ccc(O)c(O)c1	35.5*
CC(C)C#Cc1ccc2c(c1)O[C@H](CN(C)C(=O)Nc1ccccc1)[C@@H](C)CN([C@@H](C)CO)S2(=O)=O	-100.5
C[C@H](O)C#Cc1ccc2c(c1)O[C@H](CN(C)Cc1ccc(-c3ccccc3)cc1)[C@@H](C)CN([C@H](C)CO)S2(=O)=O	48.6*
SMILES	miR122 inh
O=C(NNS(=O)(=O)c1ccc(Cl)cc1)c1cccs1	-115.6
CCCNC(=O)Nc1ccc2c(c1)OC[C@H](C)N(C)C[C@H](C)[C@H](OC)CN(C)C2=O	-0.6
C[C@H]1CN([C@@H](C)CO)S(=O)(=O)c2ccc(Br)cc2O[C@@H]1CN(C)S(C)(=O)=O	-8.4
COc1ccccc1C#Cc1ccc2c(c1)O[C@H](CN(C)Cc1cccnc1)[C@@H](C)CN([C@@H](C)CO)S2(=O)=O	40.5*
O=[N+]([O-])c1ccc(O)c(/C=N/Nc2ccc(Cl)nn2)c1	45.8*
COc1ccccc1C#Cc1ccc2c(c1)O[C@@H](CN(C)Cc1cncnc1)[C@@H](C)CN([C@@H](C)CO)S2(=O)=O	3.7
C=CCNC(=S)NNC(=O)c1cccn(Cc2ccc(Cl)c(Cl)c2)c1=O	70.8*
CC(C)C#Cc1ccc2c(c1)O[C@@H](CN(C)C(=O)CC1CC1)[C@H](C)CN([C@@H](C)CO)S2(=O)=O	-0.5
C[C@H](CO)N1C[C@H](C)[C@@H](CN(C)C(=O)c2ccccn2)Oc2ncc(-c3cccc(F)c3)cc2C1=O	-5.6
Cc1ccc(Cn2c(NS(=O)(=O)c3ccccc3)nc3ccccc32)cc1	-106.2
COc1ccc(CN(C)C[C@@H]2Oc3ccc(NC(=O)C4CCCCC4)cc3CC(=O)N([C@@H](C)CO)C[C@H]2C)cc1	1.5
C[C@H](CO)N1C[C@H](C)[C@H](CN(C)Cc2cncnc2)Oc2cc(C#C[C@@H](C)O)ccc2S1(=O)=O	2.9
CC(=O)N(C)C[C@@H]1Oc2cc(C#C[C@@H](C)O)ccc2S(=O)(=O)N([C@H](C)CO)C[C@@H]1C	4.1
COCC(=O)Nc1ccc2c(c1)OC[C@@H](C)N(C(C)=O)C[C@H](C)[C@H](OC)CN(C)C2=O	-4.5
COc1cccc(NS(=O)(=O)c2ccc(Br)s2)c1	-218.3
